The nature of assay [1]: Primary fluorescence-based thiol-reactive (MSTI) qHTS assay for identification of artifact compounds. (AID 1845221). Also: nearly all actives have a fitted effect of over 65% in size. Also: potency is read from the fitted curve at half-maximal effect. In a few lines: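 In PBS pH 7.4 with 2% DMSO, each compound met 4 uM MSTI for one hour at ambient temperature, shielded from light, before fluorescence detection.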
In general terms: In qHTS, concentration-response curves come from the screen itself.

The subject of the next assay is NIH3T3. The assay is described as follows: Cytotoxic Profiling of Annotated Libraries Using Quantitative High-Throughput Screening (AID 1296008). Also: nearly all actives have a fitted effect of over 60% in size. Also: potency is read from the fitted curve at half-maximal effect. As to max response: % is scaled to controls: 0 for no effect and ±100 for the full control effect. To be noted: Five cell lines viability, CellTiter-Glo ATP luminescence, 48-72 h; max response: stronger effect = lower value. In short, it runs like this:
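Cells exposed to compounds for 48 or 72 hr at 37 degrees Celsius. Viability read as ATP-coupled luminescence with CellTiter-Glo after 10 min at room temperature.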
(Cellular ATP, detected with luciferase, serves as a proxy for viable cell number.)

For assay [2], the target named is Cytochrome P450 2D6 (Homo sapiens) (UniProt P10635). The assay can be described thus: Cytochrome P450 family 2 subfamily D member 6 (CYP2D6) small molecule antagonists: luciferase biochemical (cell-free) qHTS assay (AID 1645840; active = well fitted curve in the direction sought with a large enough effect in the repeat runs; an effect the other way counts as inactive or inconclusive; also: nearly all actives have a fitted effect of over 55% in size; also: potency is read from the fitted curve at half-maximal effect; as to activity change, negative = inhibition: % is scaled to controls: 0 for no effect and ±100 for the full control effect). In short, it runs like this: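 P450-Glo CYP2D6 system: proluciferin substrate converted by enzyme to luciferin, read by luminescence proportional to activity. Enzyme-substrate mix with compound 10 min at room temperature, then NADPH regeneration 1 h before detection reagent.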
Sequence of Cytochrome P450 2D6 (Homo sapiens) (P10635 whole entry, looked up): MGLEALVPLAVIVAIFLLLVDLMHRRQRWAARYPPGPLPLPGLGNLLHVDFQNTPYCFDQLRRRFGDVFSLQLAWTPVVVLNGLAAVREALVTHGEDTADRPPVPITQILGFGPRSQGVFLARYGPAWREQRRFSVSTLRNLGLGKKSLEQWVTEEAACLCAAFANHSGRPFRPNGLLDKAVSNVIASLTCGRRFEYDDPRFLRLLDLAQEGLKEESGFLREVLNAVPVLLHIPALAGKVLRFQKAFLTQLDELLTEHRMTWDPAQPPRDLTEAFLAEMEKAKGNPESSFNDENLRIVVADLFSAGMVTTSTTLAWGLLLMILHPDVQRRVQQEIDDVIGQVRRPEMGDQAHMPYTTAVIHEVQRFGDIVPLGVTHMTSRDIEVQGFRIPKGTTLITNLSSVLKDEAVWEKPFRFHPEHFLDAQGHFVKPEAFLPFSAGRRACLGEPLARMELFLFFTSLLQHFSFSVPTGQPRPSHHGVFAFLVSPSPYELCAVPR

Assay [3] addresses Cytochrome P450 2C9 (Homo sapiens) (UniProt P11712). The assay can be described thus: Cytochrome P450 family 2 subfamily C member 9 (CYP2C9) small molecule antagonists: luciferase biochemical (cell-free) qHTS assay (AID 1645842; active = well fitted curve in the direction sought with a large enough effect in the repeat runs; an effect the other way counts as inactive or inconclusive; also: nearly all actives have a fitted effect of over 55% in size; also: potency is read from the fitted curve at half-maximal effect; as to activity change, negative = inhibition: % is scaled to controls: 0 for no effect and ±100 for the full control effect). In short, it runs like this:
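P450-Glo CYP2C9 system: proluciferin substrate with enzyme in mix containing 0.4% BSA, 10 min at room temperature, then NADPH regeneration solution added and incubated 1 h at 37C. Detection reagent stopped reaction; luminescence read after 20 min as RLU.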

The target of assay [4] is Catechol O-methyltransferase (Homo sapiens) (UniProt P21964). The assay can be described thus: Confirmatory Screen for Target Class Profiling of Small Molecule Inhibitors of Methyltransferases (AID 1745852; calls by dose curve; as to activity change, negative = inhibition: % is scaled to controls: 0 for no effect and ±100 for the full control effect). To be noted: MTase-Glo luminescence, SAH detection, recombinant enzyme; measured here: COMT max response; stronger effect = lower value.
Sequence of Catechol O-methyltransferase (Homo sapiens) (P21964 whole entry, looked up): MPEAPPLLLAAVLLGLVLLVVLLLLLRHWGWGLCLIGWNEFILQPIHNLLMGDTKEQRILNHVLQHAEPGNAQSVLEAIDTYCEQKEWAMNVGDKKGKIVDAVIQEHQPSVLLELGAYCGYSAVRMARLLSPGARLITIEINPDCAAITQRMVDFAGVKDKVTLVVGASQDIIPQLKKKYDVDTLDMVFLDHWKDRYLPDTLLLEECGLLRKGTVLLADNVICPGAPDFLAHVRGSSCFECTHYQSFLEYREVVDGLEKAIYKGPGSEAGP
The target of assay [5] is Guanidinoacetate N-methyltransferase (Homo sapiens) (UniProt Q14353). Described as above. To be noted: activity change, negative = inhibition: at 57.3 µM (top of the series) unless noted.
Assay [6] addresses Nicotinamide N-methyltransferase (Homo sapiens) (UniProt P40261). The description is as above. To be noted: MTase-Glo luminescence, SAH detection, recombinant enzyme; measured here: NNMT max response; stronger effect = lower value.
Assay [7] has as its target Phenylethanolamine N-methyltransferase (Homo sapiens) (UniProt P11086). The assay is described as above. To be noted: MTase-Glo luminescence, SAH detection, recombinant enzyme; measured here: PNMT max response; stronger effect = lower value.
A further assay deals with CAOV3. The assay can be described thus: Primary qHTS to identify gynecologic anti-cancer compounds using libraries of approved drugs and bioactive compounds (AID 1345084). Also: nearly all actives have a fitted effect of over 55% in size. Also: potency is read from the fitted curve at half-maximal effect. To be noted: Gynecologic cancer cell panel viability, ATPlite luminescence, 48 h; series mostly up to 57.5 µM. In a few lines:
(§1)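 Five-concentration response, 48 h; readout is ATP-driven luciferase luminescence.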

A further assay deals with PA-1. The assay is described as above. To be noted: Gynecologic cancer cell panel viability, ATPlite luminescence, 48 h; series mostly up to 57.5 µM. In short, it runs like this: as §1
Another assay concerns SKOV3. The assay is described as above. To be noted: Gynecologic cancer cell panel viability, ATPlite luminescence, 48 h; series mostly up to 57.5 µM. In a few lines: as §1
For assay [8], the system named is Zika virus NS2B-NS3 protease (unlinked complex). The assay is described as follows: Primary screen GU Rhodamine qHTS for Zika virus inhibitors: Unlinked NS2B-NS3 protease assay (AID 1347159). Also: % is scaled to controls: 0 for no effect and ±100 for the full control effect; nearly all actives have a fitted effect of over 60% in size. In short, it runs like this: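 Unlinked NS2B/NS3, 25 nM; Rhod110 peptide, 1.5 microM; compounds, up to 114 microM. Reaction run 15 min at RT in 10 mM Tris-HCl pH 8.0, 0.01% Tween 20; kinetic fluorescence change fitted with a 4-parameter Hill model.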

Assay [9] is described as follows: qHTS to identify inhibitors of the type 1 interferon - major histocompatibility complex class I in skeletal muscle: primary screen against the NCATS Mechanism Interrogation Plate v5.0 (MIPE) Libary (AID 1347411). Also: nearly all actives have a fitted effect of over 65% in size. Also: potency is read from the fitted curve at half-maximal effect.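 As to activity change, negative = inhibition: plate controls were vehicle for no effect and reference inhibitor for full effect.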 In a few lines: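 IFN-beta-driven (4 ng/ml) HLA-B-HiBit expression in CRISPR-tagged C25cl48 myoblasts; compounds 11-pt, 1:3, max 46 uM, 24 hr exposure; lytic NanoLuc complementation luminescence.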

A short description of assay [10]: P-glycoprotein substrates identified in KB-8-5-11 adenocarcinoma cell line, qHTS therapeutic library screen (AID 1346987). Also: % is scaled to controls: 0 for no effect and ±100 for the full control effect; nearly all actives have a fitted effect of over 65% in size. In short, it runs like this: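 Human cervical adenocarcinoma KB-8-5-11 cells, selected in colchicine to over-express P-gp and assayed without it, were exposed for 72 h to titrated compounds. An ATP-based luminescent viability signal gave AC50.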

A short description of assay [11]: P-glycoprotein substrates identified in KB-3-1 adenocarcinoma cell line, qHTS therapeutic library screen (AID 1346986).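 Also: potency is read from the fitted curve at half-maximal effect; potency is for cytotoxicity meaning loss of cell viability; nearly all actives have a fitted effect of over 60% in size.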 In short, it runs like this:
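Viability by CellTiter-Glo after 72 h compound exposure at 37 degree C, 5% CO2. Cytotoxic call: curve class -1.1 to -2.4, maximum response >50%, AC50 < 10 uM, compared across KB-3-1 and P-gp-overexpressing KB-8-5-11.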

Inconclusive results are not listed. Calls of active or inactive are those of the source. Unless noted, calls follow the shape of the dose curve; as a rule, active = well fitted curve in the direction sought with a large enough effect; inconclusive = small, poorly fitted or top-dose-only effect, or another doubt; inactive = no such curve, though single readings can be large; an effect the other way counts as inactive or inconclusive.

The results in this text go back to PubChem BioAssay (NCATS).

Sequence of Cytochrome P450 2C9 (Homo sapiens) (P11712 whole entry, looked up): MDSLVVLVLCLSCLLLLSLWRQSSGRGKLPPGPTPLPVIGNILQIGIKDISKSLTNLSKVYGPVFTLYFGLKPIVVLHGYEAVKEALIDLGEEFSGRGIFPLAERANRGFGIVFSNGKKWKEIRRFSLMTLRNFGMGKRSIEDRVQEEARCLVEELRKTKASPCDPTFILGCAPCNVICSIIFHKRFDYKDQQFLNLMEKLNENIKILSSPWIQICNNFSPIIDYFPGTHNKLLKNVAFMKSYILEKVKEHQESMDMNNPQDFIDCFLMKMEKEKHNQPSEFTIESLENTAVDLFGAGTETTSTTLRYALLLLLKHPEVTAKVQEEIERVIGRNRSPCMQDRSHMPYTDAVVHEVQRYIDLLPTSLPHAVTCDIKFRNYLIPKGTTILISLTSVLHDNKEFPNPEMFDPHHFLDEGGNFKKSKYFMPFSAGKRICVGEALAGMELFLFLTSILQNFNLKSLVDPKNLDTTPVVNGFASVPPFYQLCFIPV
Sequence of Nicotinamide N-methyltransferase (Homo sapiens) (P40261 whole entry, looked up): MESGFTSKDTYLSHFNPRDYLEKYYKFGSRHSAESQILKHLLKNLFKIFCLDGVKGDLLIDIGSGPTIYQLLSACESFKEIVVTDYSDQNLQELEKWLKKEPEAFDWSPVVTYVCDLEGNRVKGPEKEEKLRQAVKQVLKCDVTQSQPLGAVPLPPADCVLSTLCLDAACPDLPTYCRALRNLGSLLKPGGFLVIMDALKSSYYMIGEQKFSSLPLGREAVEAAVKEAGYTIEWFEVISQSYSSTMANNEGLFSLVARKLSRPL
Sequence of Phenylethanolamine N-methyltransferase (Homo sapiens) (P11086 whole entry, looked up): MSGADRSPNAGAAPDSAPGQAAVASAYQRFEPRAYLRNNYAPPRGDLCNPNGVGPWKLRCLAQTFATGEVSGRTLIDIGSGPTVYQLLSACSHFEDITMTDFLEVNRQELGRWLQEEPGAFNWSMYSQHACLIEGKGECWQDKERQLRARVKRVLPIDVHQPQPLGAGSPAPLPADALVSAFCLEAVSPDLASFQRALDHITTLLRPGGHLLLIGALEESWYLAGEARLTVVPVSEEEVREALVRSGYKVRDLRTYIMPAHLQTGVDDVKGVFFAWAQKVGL

`CC1OC2O[C@H]3[C@@H](OCC(O)[C@H]3O)OC(=O)C34CCC(C)(C)CC3C3=CCC5C6(C)CC(O)C(OC7OC(CO)C(O)C(O)C7O[C@@H]7OC[C@H](OC(=O)CC(C)(O)CC(=O)OC1C(OC1OCC(O)C(O)C1O)C2O)[C@@H](O)[C@H]7O)C(C)(CO)C6CCC5(C)C3(C)CC4` (stereo not given in full): the Potency result in assay [1] was “inactive”. Besides, in the assay with NIH3T3, the max response is -22% (inactive).

With `Cc1cc(C)c(NC(=O)N(Cc2ccc3c(c2)Cc2ccccc2-3)C2CCCCCC2)c(C)c1`, the Potency result (in [2]; in assay [1]; in the assay with CAOV3; in the assay on PA-1; in the assay with SKOV3) was “inactive” each time. For the same molecule, in assay [3], the Potency was 6.01 µM (active). Besides, the results for the activity in assay [4], in assay [6] and in [7] were -9.37%, -15.8% and -14.1%, respectively. Also, the activity change, negative = inhibition in assay [5] is -11.3%.

Consider `Cc1cc(C)c(-c2csc(NC(=O)c3ccccc3)n2)c(C)c1`, for which the Potency result in [8] and in assay [1] was “inactive” each time. In addition, the Potency in the assay with NIH3T3 was 8.2 µM (active); in the assay with SKOV3, 25.1 µM (active).

`C=C(C)C(=O)O[C@H]1[C@H]2C(=C)C(=O)O[C@@H]2C[C@@H](C)/C=C\C(=O)[C@](C)(O)[C@@H]1OC(C)=O`: the Potency in the assay on NIH3T3 is 7.09 µM (active); with CAOV3, 8.91 µM (active); with PA-1, 10 µM (active); with SKOV3, 11.2 µM (active).

For the molecule `Cc1cc(N=Nc2ccc(S(=O)(=O)Nc3ccccn3)cc2)c(N)cc1O`, the Potency was 597 nM (active) in [1], 8.2 µM (active) in the assay on NIH3T3 and 8.91 µM (active) in the assay with PA-1.

On to `CNCCN(C)Cc1cn[nH]c1-c1ccc(OC2CC(OCCC3CCOCC3)C2)cc1` (stereo not given), for which the Potency result in assay [9] is “inactive”. Further, the results for the activity in assay [4], in assay [6] and in [7] were 0.741%, -3.1% and -1.61%, respectively. The activity change, negative = inhibition in assay [5] came to 7.78%. In addition, in the assay with NIH3T3, the max response was -20% (inactive).

With `Cc1nc(C)c2c(n1)N(Cc1ccc(-c3ccccc3-c3nn[nH]n3)cc1)C(=O)CC2`, the Potency entry (in assay [8]; in assay [2]; in assay [1]; with CAOV3; in the assay on PA-1; in the assay on SKOV3) was “inactive” throughout.

For `Nc1nc(NCC2CCC(CNS(=O)(=O)c3cccc4ccccc34)CC2)nc2ccccc12` (stereo not given), the Potency entry (in assay [8]; in the assay with PA-1) was “inactive” in each case. Besides, the Potency in assay [2] was 3.38 µM (active); in assay [3], 4.77 µM (active); with NIH3T3, 20.6 µM (active). Further, the figures for the activity in [4], in assay [6] and in [7] were -12.1%, -26.1% and -28.4%, respectively. In assay [5], the activity change, negative = inhibition was -4.41%.

As for `CN[C@@H]1[C@@H](O)[C@@H](O[C@@H]2[C@@H](O)[C@H](O[C@H]3O[C@@H]([C@@H](C)NC)CC[C@H]3N)[C@@H](N)C[C@H]2N)OC[C@]1(C)O`, the Potency result (in assay [8]; in the assay on CAOV3; in the assay on PA-1; in the assay with SKOV3) was “inactive” in each case.

`C=CC(=O)N1CCN(C(=O)c2cc(-c3cc(Cl)ccc3Cl)c(Cl)cc2OC)CC1`: the Potency entry (in assay [8]; in [3]; in [1]; with PA-1) was “inactive” in each case. Further, in assay [2], the Potency was 19 µM (active). Further, the results for the activity in assay [4], in assay [6] and in [7] were -10.7%, -31.6% and -2.64%, respectively. Also, in assay [5], the activity change, negative = inhibition was -11.4%. In addition, the max response in the assay with NIH3T3 is -20.9% (inactive).

Take `CC(=O)N[C@@H](CC(=O)O)C(=O)N[C@@H](CCC(=O)O)C(=O)N[C@H](C(=O)N[C@@H](CC(=O)O)C(=O)Nc1ccc2c(C)cc(=O)oc2c1)C(C)C`: the Potency result in [8] is “inactive”.

Take `CNCc1ccc(C)c(NC(=O)c2ccc(Nc3nc(-c4ccccc4)c4ccccc4n3)cc2)c1`: the Potency was 33 µM (active) in [9], 12 µM (active) in assay [2] and 18.4 µM (active) in the assay with NIH3T3. Moreover, the Potency result in assay [3] and in assay [1] was “inactive” throughout.

Regarding `CC[C@H]1OC(=O)[C@H](C)[C@@H](O[C@H]2C[C@@](C)(OC)[C@@H](O)[C@H](C)O2)[C@H](C)[C@@H](O[C@@H]2O[C@H](C)C[C@H](N(C)C)[C@H]2O)[C@](C)(O)C[C@@H](C)/C(=N/OCOCCOC)[C@H](C)[C@@H](O)[C@]1(C)O`, the Potency result (in assay [10]; with CAOV3; in the assay with PA-1; in the assay with SKOV3) was “inactive” throughout.

Consider `CC1CCCC(SCC(O)C(=O)O)CC(=O)c2c(O)cc(O)cc2CC(=O)O1` (stereo not given), for which the Potency result in the assay on CAOV3 was “inactive”.

Consider `CC1(CO)CCCC2(C)C1C(OC(=O)c1ccccc1)C=C1C(=O)OCC12O` (stereo not given), for which the Potency in the assay with NIH3T3 is 12.8 µM (active).

Turning to `COc1cc(N2CCOCC2)ccc1Nc1ncc(F)c(Nc2ccccc2NS(C)(=O)=O)n1`, in assay [8], the Potency result was “inactive”. Moreover, in [3], the Potency was 2.13 µM (active). The results for the activity in assay [4], in assay [6] and in [7] were -0.204%, 3.16% and -0.832%, respectively. Moreover, the activity change, negative = inhibition in [5] came to 2.81%.

As to `CC(=O)N1CCN([C@H]2CCN(C(=O)N(C)[C@H](C)c3cc(C(F)(F)F)cc(C(F)(F)F)c3)[C@@H](c3ccc(F)cc3C)C2)CC1`, the Potency result (in [8]; in the assay on CAOV3; in the assay with PA-1; with SKOV3) was “inactive” each time. Also, the Potency in assay [2] is 26.8 µM (active).

`COc1cc(N2CCN(C(C)=O)CC2)ccc1Nc1ncc(Cl)c(Nc2ccc(N3CCN(C(C)=O)CC3)cc2OC)n1`: the Potency in [11] was 14.6 µM (active); in assay [3], 5.35 µM (active); with NIH3T3, 4.11 µM (active). In addition, in assay [8], the Potency result is “inactive”.
